Measured values reported in PubChem BioAssay (NCATS).
Records with an inconclusive call do not appear. Active and inactive are the calls of the source. Unless noted, the call rests on the fitted dose curve; in most records, active means well fitted curve in the direction sought with a large enough effect; inconclusive means small, poorly fitted or top-dose-only effect, or another doubt; inactive means no such curve, though single readings can be large; an effect the other way counts as inactive or inconclusive.

Legend:
[1] = Cytometric Cell-Based qHTS for Inhibitors of the mTORC1 Signaling Pathway in MEF (Tsc2-/-, p53-/-) Cells (AID 2660);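 further: percent of cells above a phospho-rpS6 to PI ratio cutoff in each well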
How it was run: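 Tsc2-/-, p53-/- MEFs (empty vector) exposed to compound 24 h at 37 C, fixed, stained with Alexa-488 anti-phospho-rpS6 Ser235/236 and propidium iodide. Acumen laser scanning; phospho-S6/PI ratio thresholded against 7.5 nM rapamycin, reported as % positive cells.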

[2] = High Content Imaging Cell-Based qHTS for Inhibitors of the mTORC1 Signaling Pathway in MEF (Tsc2-/-, p53-/-) Cells (AID 2666); details: at 38.3 µM (top of the series);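 further: percent of cells scored positive for phospho-rpS6 Ser235/236 immunostaining by imaging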
How it was run: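 Tsc2-/-, p53-/- MEFs (empty-vector stable) grown in DMEM + 10% FBS were exposed to compounds for 24 hrs at 37 degree Celsius, fixed, and stained with Alexa-488 anti-phospho-rpS6 Ser235/236 plus Hoechst. Imaging gave the percentage of positive cells per well.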

[3] = High Content Imaging Cell-Based qHTS for Inhibitors of the mTORC1 Signaling Pathway in MEF Cells (AID 2667);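 further: Tsc2-/- p53-/- MEFs stably re-expressing wild-type Tsc2 exposed 24 h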
How it was run: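 Tsc2-/-, p53-/- MEFs stably re-expressing WT Tsc2, grown in DMEM + 10% FBS, were treated with compounds for 24 hrs at 37 degree Celsius, fixed, and stained with Alexa-488 phospho-rpS6 Ser235/236 antibody plus Hoechst; results given as % positive cells.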

[4] = Cytometry Cell-Based qHTS for Inhibitors of the mTORC1 Signaling Pathway in MEF cells (AID 2668);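 further: Tsc2-/- p53-/- mouse embryonic fibroblasts stably re-expressing wild-type Tsc2; percent cells positive for phospho-rpS6 Ser235/236 relative to propidium iodide stain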
How it was run: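 Phospho-rpS6 (Ser235/236) immunofluorescence over PI signal, scored as % positive cells using thresholds from 7.5 nM rapamycin and DMSO wells, after 24 h compound exposure of WT-Tsc2-rescued Tsc2-/-, p53-/- MEFs. PI cell count recorded for viability.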

[5] = molecular target: Ubiquitin carboxyl-terminal hydrolase 2 (Homo sapiens) (UniProt O75604); assay: qHTS Validation Assay for Inhibitors of Ubiquitin-specific Protease USP2a Using CHOP2 as the Reporter (AID 463106)
Ubiquitin carboxyl-terminal hydrolase 2 (Homo sapiens), sequence (O75604 whole entry, looked up): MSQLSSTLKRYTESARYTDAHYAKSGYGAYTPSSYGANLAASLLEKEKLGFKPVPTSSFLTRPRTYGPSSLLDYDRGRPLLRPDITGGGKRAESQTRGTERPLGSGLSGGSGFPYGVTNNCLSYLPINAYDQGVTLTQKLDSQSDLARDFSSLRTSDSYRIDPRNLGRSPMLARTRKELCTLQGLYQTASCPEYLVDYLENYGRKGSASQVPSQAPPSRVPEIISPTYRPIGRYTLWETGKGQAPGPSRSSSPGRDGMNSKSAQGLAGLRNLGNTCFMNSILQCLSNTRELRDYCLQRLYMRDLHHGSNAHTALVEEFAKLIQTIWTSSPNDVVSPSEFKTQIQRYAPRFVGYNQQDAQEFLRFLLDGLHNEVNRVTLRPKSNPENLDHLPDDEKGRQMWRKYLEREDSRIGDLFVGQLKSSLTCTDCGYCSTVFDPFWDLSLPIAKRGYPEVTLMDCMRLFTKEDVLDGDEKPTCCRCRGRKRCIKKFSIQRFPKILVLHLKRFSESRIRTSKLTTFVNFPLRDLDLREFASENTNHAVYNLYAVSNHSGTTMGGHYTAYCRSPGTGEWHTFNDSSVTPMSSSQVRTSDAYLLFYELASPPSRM
How it was run: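 Readout was coupled fluorescence (Ex 485/Em 531 nm), read 60 min after adding 25 nM final Ub-CHOP2 and 25 nM reporter substrate. Beforehand, 10 nM final USP2 core had 30 min at RT with compound in pH 8.0 buffer. Curves were fitted after normalization to NEM and flagged for artifacts using time-zero reads.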

[6] = molecular target: Tumor susceptibility gene 101 protein (Homo sapiens) (UniProt Q99816); assay: qHTS Validation Assay for Iinhibitors of HIV-1 Budding by Blocking the Interaction of PTAP/TSG101 (AID 485342; calls by dose curve)
How it was run: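 Fluorescence polarization of 50 nM FITC-PTAP peptide bound to 10 uM Tsg101 binding domain was read after 20 min room-temperature incubation with compounds, in 10 mM HEPES pH 7.5, 0.15 M NaCl, 0.01% Tween 20.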

[7] = molecular target: Beta-2 adrenergic receptor (Homo sapiens) (UniProt P07550); assay: qHTS validation assay of beta-arrestin-biased ligands of beta2-adrenergic receptor (AID 485366)
Beta-2 adrenergic receptor (Homo sapiens), sequence (P07550 whole entry, looked up): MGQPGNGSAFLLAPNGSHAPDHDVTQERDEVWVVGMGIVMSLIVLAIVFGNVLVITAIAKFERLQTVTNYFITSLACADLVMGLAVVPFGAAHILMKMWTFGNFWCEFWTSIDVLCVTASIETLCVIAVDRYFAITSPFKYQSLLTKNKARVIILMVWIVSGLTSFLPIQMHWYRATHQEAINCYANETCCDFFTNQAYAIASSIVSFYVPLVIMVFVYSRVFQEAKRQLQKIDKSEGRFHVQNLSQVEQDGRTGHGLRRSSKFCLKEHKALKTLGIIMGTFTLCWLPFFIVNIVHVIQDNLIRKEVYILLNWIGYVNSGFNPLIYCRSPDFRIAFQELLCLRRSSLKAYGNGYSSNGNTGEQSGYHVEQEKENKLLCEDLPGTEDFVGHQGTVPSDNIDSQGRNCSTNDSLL
How it was run: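 qHTS, Tango cells, 1500 cells/well, DMEM + 1% FBS. Cpd 18 hr at 37 degrees C. Luciferin/ATP/CoA detection mix, 15 min RT, luminescence read. %Activity from corrected signal; CRC fit, curve class.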

[8] = molecular target: Thioredoxin reductase 1, cytoplasmic (Rattus norvegicus) (UniProt O89049); assay: qHTS Assay for Substrates of Mammalian Selenoprotein Thioredoxin Reductase 1 (TrxR1) (AID 488772);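 further: a drop in NADPH fluorescence below the no-compound background marks a TrxR1 substrate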
Thioredoxin reductase 1, cytoplasmic (Rattus norvegicus), sequence (O89049 whole entry, looked up): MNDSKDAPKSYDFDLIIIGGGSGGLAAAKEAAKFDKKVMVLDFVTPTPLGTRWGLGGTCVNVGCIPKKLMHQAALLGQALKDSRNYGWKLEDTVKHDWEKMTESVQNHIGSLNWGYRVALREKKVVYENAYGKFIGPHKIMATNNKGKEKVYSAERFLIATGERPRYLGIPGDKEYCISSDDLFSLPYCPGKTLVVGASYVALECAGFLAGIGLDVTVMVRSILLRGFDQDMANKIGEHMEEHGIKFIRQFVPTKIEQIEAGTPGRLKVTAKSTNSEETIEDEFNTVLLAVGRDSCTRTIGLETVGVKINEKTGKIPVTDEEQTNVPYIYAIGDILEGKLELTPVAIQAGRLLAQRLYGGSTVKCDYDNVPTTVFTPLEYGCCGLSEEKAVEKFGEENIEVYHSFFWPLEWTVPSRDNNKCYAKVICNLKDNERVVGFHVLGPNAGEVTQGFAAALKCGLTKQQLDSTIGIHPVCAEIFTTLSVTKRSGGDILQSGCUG
How it was run: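 In this dual-purpose format, potential substrates are identified from the first fluorescence read after selenite addition, not from the 8-minute delta. Rat enzyme is preincubated with NADPH and then with compound at ~22 deg C.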

[9] = molecular target: Thioredoxin reductase 1, cytoplasmic (Rattus norvegicus) (UniProt O89049); assay: qHTS Assay for Inhibitors of Mammalian Selenoprotein Thioredoxin Reductase 1 (TrxR1) (AID 488773); details: Potency: inhibition;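 further: drop in NADPH fluorescence over an 8 min run after selenite addition; nearly all actives have a fitted effect of over 40% in size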
How it was run: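 Inhibition is scored from the loss of NADPH fluorescence between first and last reads of an 8-min kinetic run. Selenite (400 uM) was the substrate, added after 15 min compound preincubation at room temperature.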

[10] = molecular target: M-phase phosphoprotein 8 (Homo sapiens) (UniProt Q99549); assay: qHTS Validation Assay for Inhibitors for MPP8 Chromodomain Interactions with Methylated Histone Tails (AID 488949);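 further: AlphaScreen signal from MPP8 chromodomain bound to biotinylated H3K9me3 peptide; top concentration of the series differs between compounds; nearly all actives have a fitted effect of over 55% in size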
M-phase phosphoprotein 8 (Homo sapiens), sequence (Q99549 whole entry, looked up): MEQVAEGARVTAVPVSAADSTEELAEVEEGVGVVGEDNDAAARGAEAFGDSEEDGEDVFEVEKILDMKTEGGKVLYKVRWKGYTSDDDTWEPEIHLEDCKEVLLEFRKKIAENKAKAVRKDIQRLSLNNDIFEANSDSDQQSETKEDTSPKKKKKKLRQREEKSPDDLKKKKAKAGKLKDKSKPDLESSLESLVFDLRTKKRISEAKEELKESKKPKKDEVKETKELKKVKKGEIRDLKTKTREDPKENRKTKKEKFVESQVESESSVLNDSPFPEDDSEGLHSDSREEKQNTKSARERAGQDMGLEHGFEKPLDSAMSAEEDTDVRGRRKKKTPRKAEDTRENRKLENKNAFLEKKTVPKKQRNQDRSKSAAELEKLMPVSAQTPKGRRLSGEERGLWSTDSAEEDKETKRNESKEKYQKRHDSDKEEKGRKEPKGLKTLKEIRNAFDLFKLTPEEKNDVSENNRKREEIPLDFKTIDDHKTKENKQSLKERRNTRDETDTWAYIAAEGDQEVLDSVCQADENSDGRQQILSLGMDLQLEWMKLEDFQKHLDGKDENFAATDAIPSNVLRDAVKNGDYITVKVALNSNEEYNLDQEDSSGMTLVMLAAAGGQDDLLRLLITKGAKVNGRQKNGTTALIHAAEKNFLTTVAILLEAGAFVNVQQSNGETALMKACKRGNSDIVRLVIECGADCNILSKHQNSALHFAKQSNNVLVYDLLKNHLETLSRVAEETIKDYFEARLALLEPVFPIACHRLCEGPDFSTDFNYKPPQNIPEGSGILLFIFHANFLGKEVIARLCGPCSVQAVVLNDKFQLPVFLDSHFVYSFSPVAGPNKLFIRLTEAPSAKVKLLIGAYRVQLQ
How it was run: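 AlphaScreen proximity signal from streptavidin donor and Ni-chelate acceptor beads (10 ug/mL each) reported binding of MPP8 to trimethyl-K9 H3(1-18) peptide, both at 50 nM. The complex formed 30 min before a 30 min compound exposure at room temperature, in PBS pH 7.4.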

[11] = molecular target: Chromobox protein homolog 1 (Homo sapiens) (UniProt P83916); assay: qHTS Validation Assay for Inhibitors of HP1-beta Chromodomain Interactions with Methylated Histone Tails (AID 488953);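 further: loss of AlphaScreen luminescence from HP1-beta binding biotinylated H3K9me3 peptide; nearly all actives have a fitted effect of over 50% in size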
Chromobox protein homolog 1 (Homo sapiens), sequence (P83916 whole entry, looked up): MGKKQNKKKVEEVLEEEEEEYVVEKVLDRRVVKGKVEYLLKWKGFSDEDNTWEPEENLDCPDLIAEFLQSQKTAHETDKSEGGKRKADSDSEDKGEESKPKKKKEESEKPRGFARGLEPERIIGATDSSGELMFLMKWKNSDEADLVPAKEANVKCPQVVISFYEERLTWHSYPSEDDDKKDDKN
How it was run: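 AlphaScreen proximity signal from streptavidin donor and nickel chelate acceptor beads (final 10 ug/mL) after 30 min dark incubation. Compounds had 30 min at room temperature with preformed complex of 50 nM HP1-beta and 50 nM b-H3(1-18)K9me3 in PBS pH 7.4 with 0.01% Tween-20.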

[12] = molecular target: Methanococcus maripaludis chaperonin (MmCpn) (UniProt Q6LX38); assay: High-Throughput Screening for Modulators of Cytosolic Chaperonin Activity: MmCpn Primary Screen (AID 488978);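 further: 50 nM MmCpn enzyme hydrolysing 30 µM ATP at 37 °C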
Methanococcus maripaludis chaperonin (MmCpn), sequence (Q6LX38 1-543): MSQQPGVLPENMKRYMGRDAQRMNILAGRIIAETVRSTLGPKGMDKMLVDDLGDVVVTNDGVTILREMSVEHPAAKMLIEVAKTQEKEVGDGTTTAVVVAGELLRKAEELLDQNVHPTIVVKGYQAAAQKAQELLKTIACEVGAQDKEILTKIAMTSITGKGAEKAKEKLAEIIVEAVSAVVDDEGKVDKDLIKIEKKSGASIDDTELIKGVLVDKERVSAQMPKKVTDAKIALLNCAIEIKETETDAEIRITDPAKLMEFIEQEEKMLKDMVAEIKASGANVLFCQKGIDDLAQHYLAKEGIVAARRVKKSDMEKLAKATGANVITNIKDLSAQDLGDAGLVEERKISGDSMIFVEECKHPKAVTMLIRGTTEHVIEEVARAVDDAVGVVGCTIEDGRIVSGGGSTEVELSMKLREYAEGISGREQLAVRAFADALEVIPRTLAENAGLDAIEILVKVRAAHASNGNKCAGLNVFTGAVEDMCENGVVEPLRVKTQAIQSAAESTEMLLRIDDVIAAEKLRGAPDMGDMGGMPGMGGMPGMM
How it was run: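 ATPase activity of 50 nM MmCpn was assayed with 30 uM ATP, 10 minutes at 37C, after a 5 min compound preincubation at room temperature. ADP production was read as HTRF emission at 590 and 665 nm.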

[13] = molecular target: D(1A) dopamine receptor (Homo sapiens) (UniProt P21728); assay: HTS Assay for Allosteric Agonists of the Human D1 Dopamine Receptor: Primary Screen for Agonists (AID 488981)
D(1A) dopamine receptor (Homo sapiens), sequence (P21728 whole entry, looked up): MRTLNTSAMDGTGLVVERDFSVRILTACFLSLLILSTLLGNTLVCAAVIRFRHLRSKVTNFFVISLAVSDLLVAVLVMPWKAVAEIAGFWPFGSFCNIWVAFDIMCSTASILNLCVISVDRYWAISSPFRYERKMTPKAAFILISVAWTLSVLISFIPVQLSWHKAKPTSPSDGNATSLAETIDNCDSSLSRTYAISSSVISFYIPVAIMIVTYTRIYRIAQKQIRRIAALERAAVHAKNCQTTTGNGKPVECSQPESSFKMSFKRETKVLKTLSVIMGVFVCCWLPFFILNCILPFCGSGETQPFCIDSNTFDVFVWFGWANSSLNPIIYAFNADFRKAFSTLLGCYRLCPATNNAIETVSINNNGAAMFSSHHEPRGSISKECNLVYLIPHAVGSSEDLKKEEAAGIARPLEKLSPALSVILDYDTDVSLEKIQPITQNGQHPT
How it was run: (§1)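 Calcium flux in an inducible, force-coupled HEK293 Trex D1 line (overnight at 30 C): agonist mode is the 180 s kinetic read after compound; potentiator mode is the following 180 s read after dopamine at EC20.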

[14] = molecular target: D(1A) dopamine receptor (Homo sapiens) (UniProt P21728); assay: HTS Assay for Allosteric Agonists of the Human D1 Dopamine Receptor: Primary Screen for Potentiators (AID 488982)
How it was run: as §1

[15] = molecular target: D(1A) dopamine receptor (Homo sapiens) (UniProt P21728); assay: HTS Assay for Allosteric Agonists of the Human D1 Dopamine Receptor: Primary Screen for Antagonists (AID 488983);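 further: calcium flux response to an EC80 dopamine challenge measured with no-wash dye; nearly all actives have a fitted effect of over 65% in size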
How it was run: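 Calcium-flux read-out in inducible HEK293 T-REx cells expressing D1, dye-loaded 30–90 min at room temperature. Kinetic reads: 180 s after compound (agonist phase), then 180 s after an EC80 dopamine challenge.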

[16] = Validation screen for small molecules that induce genotoxicity in human embryonic kidney (HEK293T) cells expressing luciferase-tagged ELG1 (AID 493106)
How it was run: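 ELG1-luciferase reporter readout (ONE-Glo, 30 min, room temperature) after 16 hr compound treatment at 37 °C of HEK293T cells at 2,000 per well. Rising luminescence flags genotoxic stress.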

[17] = molecular target: ATPase family AAA domain-containing protein 5 (Homo sapiens) (UniProt Q96QE3); assay: Validation screen for small molecules that inhibit ELG1-dependent DNA repair in human embryonic kidney (HEK293T) cells expressing luciferase-tagged ELG1 (AID 493107);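 further: inhibitors lower the ELG1-luciferase luminescence signal; nearly all actives have a fitted effect of over 70% in size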
How it was run: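 Luciferase read-out, ONE-Glo, 30 min at room temperature, follows 16 h co-exposure at 37 C of compound and the DNA-damaging agent 5-fluorouridine. Cells: HEK293T with ELG1-luciferase fusion, 2,000 per well, DMSO as vehicle.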

[18] = Nrf2 qHTS screen for inhibitors: Validation (AID 493153; active means well fitted inhibition curve with a large enough effect in the main read-out, with a control signal flat, not every such curve was filed as active); details: viability change: measured here: cytotoxicity max response
How it was run: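 Concentration-response on A549 ARE_Fluc reporter cells exposed 18-24 h at 37 C, 5% CO2. Cytotoxicity read first by CellTiter-Fluor fluorescence (Ex 405/Em 525), then Nrf2 inhibition by BugLite luminescence after 15 min.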

[19] = qHTS for Inhibitors of Cell Surface uPA Generation: Validation Assay (AID 493164);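 further: RAW 264.7 macrophage cells exposed to compound for 18 h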
How it was run: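 ATP-Lite luminescence read-out: ATP remains high when uPA activity-dependent LF translocation into the cytoplasm is blocked. RAW 264.7 cells, 18 h compound exposure at 37 C; 7-point titration, 2.45 nM to 38.3 uM final.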

[20] = molecular target: Phosphoglycerate kinase, glycosomal (Trypanosoma brucei brucei) (UniProt P07378); assay: qHTS Validation Assay to Find Inhibitors of Phosphoglycerate Kinase (AID 504547)
How it was run: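 Luminescence end-point (Kinase-Glo Plus, 10 min) after a 60 min room-temperature coupled reaction. GAPDH at 100nM final supplies 1,3-BPG to PGK. Buffer: 100mM TEA pH 7.6, 5mM MgCl2, 0.01% Tween-20. Wells lacking PGK served as controls.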

[21] = molecular target: phosphoglycerate mutase (Leishmania major) (UniProt Q4Q090); assay: qHTS Validation Assay to Find Inhibitors of Phosphoglycerate Mutase (AID 504548)
How it was run: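 Lm PGAM at 1.25 nM final with substrate in 100 mM TEA pH 7.6, 5 mM MgCl2, 0.01% Tween-20; 45 min at room temperature. Kinase-GloPlus added, 10 min, end-point luminescence read.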

[22] = molecular target: Ubiquitin carboxyl-terminal hydrolase 1 (Homo sapiens) (UniProt O94782); assay: Inhibitors of USP1/UAF1: Pilot qHTS (AID 504865);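 further: rhodamine fluorescence freed from ubiquitin-rhodamine substrate followed over time; top concentration of the series differs between compounds; nearly all actives have a fitted effect of over 35% in size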
Ubiquitin carboxyl-terminal hydrolase 1 (Homo sapiens), sequence (O94782 whole entry, looked up): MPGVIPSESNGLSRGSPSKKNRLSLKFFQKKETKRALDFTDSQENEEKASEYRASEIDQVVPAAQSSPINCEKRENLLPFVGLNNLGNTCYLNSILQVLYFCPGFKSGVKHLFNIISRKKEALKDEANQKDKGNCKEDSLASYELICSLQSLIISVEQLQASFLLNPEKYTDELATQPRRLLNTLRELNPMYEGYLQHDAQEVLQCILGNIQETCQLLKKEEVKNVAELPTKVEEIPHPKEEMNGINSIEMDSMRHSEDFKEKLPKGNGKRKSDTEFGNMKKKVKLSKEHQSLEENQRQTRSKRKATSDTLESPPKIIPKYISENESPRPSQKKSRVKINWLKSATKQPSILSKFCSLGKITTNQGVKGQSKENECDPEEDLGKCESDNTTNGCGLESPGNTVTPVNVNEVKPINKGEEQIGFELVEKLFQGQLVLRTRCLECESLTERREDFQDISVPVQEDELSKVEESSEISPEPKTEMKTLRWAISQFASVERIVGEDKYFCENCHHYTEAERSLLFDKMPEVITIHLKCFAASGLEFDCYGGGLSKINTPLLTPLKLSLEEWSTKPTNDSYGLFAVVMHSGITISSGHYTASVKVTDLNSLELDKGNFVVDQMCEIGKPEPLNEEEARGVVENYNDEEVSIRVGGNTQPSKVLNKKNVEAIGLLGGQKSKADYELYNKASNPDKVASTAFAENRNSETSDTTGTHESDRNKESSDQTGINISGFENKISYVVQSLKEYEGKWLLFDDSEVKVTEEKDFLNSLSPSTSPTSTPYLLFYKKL
How it was run: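 Deubiquitinase activity followed as kinetic rhodamine fluorescence release from 150 nM Ub-Rho. 1 nM USP1/UAF1 with compound, after 15 min room-temperature preincubation, in HEPES pH 7.8 buffer containing TCEP, EDTA, BSA and Tween-20.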

[23] = qHTS for Inhibitors of ATXN expression: Validation (AID 588378); further: nearly all actives have a fitted effect of over 75% in size
How it was run: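 Luciferase luminescence (Bright-Glo) from an ATXN2-FFLuc HEK293 line after 24 h compound exposure at 37 °C, preceded by a CellTiter-Fluor fluorescence viability read. Serial dilutions of a reference ATXN2 inhibitor and a luciferase inhibitor served as controls.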

[24] = molecular target: Glutaminase kidney isoform, mitochondrial (Homo sapiens) (UniProt O94925); assay: qHTS for Inhibitors of Glutaminase (GLS): LOPAC Validation (AID 624146);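 further: glutamate product detected by oxidase and peroxidase coupled Amplex red fluorescence gain; nearly all actives have a fitted effect of over 60% in size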
Glutaminase kidney isoform, mitochondrial (Homo sapiens), sequence (O94925 whole entry, looked up, canonical isoform): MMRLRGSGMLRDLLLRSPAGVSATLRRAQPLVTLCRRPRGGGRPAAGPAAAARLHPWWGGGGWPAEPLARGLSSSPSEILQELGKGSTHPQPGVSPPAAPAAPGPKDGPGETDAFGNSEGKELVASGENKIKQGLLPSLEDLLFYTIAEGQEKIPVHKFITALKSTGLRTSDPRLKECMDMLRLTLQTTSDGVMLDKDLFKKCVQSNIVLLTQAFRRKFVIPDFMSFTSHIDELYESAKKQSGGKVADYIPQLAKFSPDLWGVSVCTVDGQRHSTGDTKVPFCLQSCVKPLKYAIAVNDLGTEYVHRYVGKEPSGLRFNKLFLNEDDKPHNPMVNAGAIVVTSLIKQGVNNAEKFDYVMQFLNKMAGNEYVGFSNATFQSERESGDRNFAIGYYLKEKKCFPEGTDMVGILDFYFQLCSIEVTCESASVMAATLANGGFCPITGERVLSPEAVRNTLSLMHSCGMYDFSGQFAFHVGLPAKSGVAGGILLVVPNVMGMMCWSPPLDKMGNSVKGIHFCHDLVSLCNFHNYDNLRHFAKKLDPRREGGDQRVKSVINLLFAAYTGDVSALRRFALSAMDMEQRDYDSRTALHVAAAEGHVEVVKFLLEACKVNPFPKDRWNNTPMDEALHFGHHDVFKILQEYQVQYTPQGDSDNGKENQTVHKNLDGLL
How it was run: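 hKGA in 45 mM KH2PO4 pH 8.2, 0.02% Tween-20 with pin-transferred compounds; 1 mM L-glutamine (stock) plus glutamate oxidase/HRP/Amplex Red coupling added. Fluorescence read initially and after 30 min at RT.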

[25] = molecular target: Glucagon-like peptide 1 receptor (Homo sapiens) (UniProt P43220); assay: qHTS of GLP-1 Receptor Agonists: LOPAC Validation (AID 624148);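 further: luminescence from a luciferase reporter switched on by cAMP; higher luminescence signal means agonism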
How it was run: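 Agonism scored as increased luciferase luminescence driven by cAMP in HEK293 clones carrying GLP-1R. Cells settled 12 hours, received compound for 4-6 hr at 37 deg C, 5% CO2, and were read after 12 min detection reagent at RT.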

[26] = qHTS of Nrf2 Activators: LOPAC Validation (AID 624149)
How it was run: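 Luciferase signal from ARE activation, read with Steady-Glo after 30 min at room temperature. Compounds were pin-transferred onto AREc32_Fluc cells (1000/well, OPTI-MEM/5% FBS, seeded overnight) and left 24 hr at 37 deg C.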

CN1C2CCCC1CC(NC(=O)c1nn(C)c3ccccc13)C2 (configuration not stated)
0.0672%: viability change [18]
inactive: outcome [1] | outcome [2] | Potency [3] | Potency [4] | Potency [5] | outcome [6] | outcome [7] | outcome [8] | Potency [9] | Potency [10] | Potency [11] | outcome [12] | outcome [13] | outcome [14] | outcome [15] | Potency [16] | Potency [17] | outcome [18] | outcome [19] | Potency [20] | outcome [21] | Potency [22] | Potency [23] | Potency [24] | outcome [25] | outcome [26]
